The nature of experiment [1]: qHTS assay for small molecule agonists of the p53 signaling pathway (AID 651631; calls by dose curve; also: nearly all actives have a fitted effect of over 15% in size; also: potency is read from the fitted curve at half-maximal effect). The method in brief: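 We treat p53RE-bla HCT-116 cells with compounds for 16 h at 37 °C, add LiveBLAzer B/G FRET substrate for 2 h at room temperature, and measure fluorescence intensity.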
(In qHTS, concentration-response curves come from the screen itself.)

A short description of experiment [2]: qHTS assay for small molecule agonists of the p53 signaling pathway - cell viability (AID 651633; calls by dose curve; also: nearly all actives have a fitted effect of over 30% in size; also: potency is read from the fitted curve at half-maximal effect). The method in brief: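 p53RE-bla cells, seeded at 4,000 per well and rested 5 h at 37 C/5% CO2, received compounds in DMSO for 16 h at 37 C. CellTiter-Glo was then added, and luminescence was read after 30 min at room temperature to gauge cytotoxicity.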
The nature of experiment [3]: qHTS assay for small molecules that induce genotoxicity in human embryonic kidney cells expressing luciferase-tagged ATAD5 - cell viability (AID 651634; calls by dose curve; also: nearly all actives have a fitted effect of over 25% in size). The method in brief: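 Viability read: CellTiter-Fluor fluorescence, 30 min at 37C. Cells: HEK293T, luciferase-tagged ATAD5. Exposure: 15.5 hr, 37C, 5% CO2, compound or DMSO vehicle.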
The nature of experiment [4]: qHTS assay for small molecule disruptors of the mitochondrial membrane potential - cell viability (AID 720634; calls by dose curve;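 also: human HepG2 liver cancer cells; series mostly up to about 83 µM; nearly all actives have a fitted effect of over 20% in size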). The method in brief: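 HepG2, 1 hr compound, 37 C. ATP luminescence via CellTiter-Glo, 30 min RT, same well as m-MPI.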
Experiment [5] is described as follows: qHTS assay for small molecule disruptors of the mitochondrial membrane potential (AID 720635). Also: potency is read from the fitted curve at half-maximal effect. The method in brief: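 HepG2 cells (2,000/well) attached overnight at 37C, then took compound for 1 hr at 37C, 5% CO2. Mito-MPS dye was added for 30 min; fluorescence was read at 490/535 nm (monomers) and 540/590 nm (aggregates).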
A short description of experiment [6]: qHTS assay to test for compound auto fluorescence at 590 nm (red) in HepG2 cells (AID 720674). The method in brief: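 Rose Bengal sodium served as the red fluorophore standard. HepG2 monolayers (overnight attachment, MEM with 10% FBS) were exposed to test compounds for 1 hr at 37 C and read at Ex 540/Em 590 nm.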
A short description of experiment [7]: qHTS assay to test for compound auto fluorescence at 460 nm (blue) in HEK293 cells (AID 720678). The method in brief:
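Cells were seeded and left to adhere for 4-5 hr at 37C. Compounds were then pin-transferred. After an overnight incubation at 37C under 5% CO2, intrinsic fluorescence at 405/460 nm was measured and referenced to triamterene.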

Experiment [8] in a line: qHTS assay to test for compound auto fluorescence at 590 nm (red) in HEK293 cells (AID 720679). The method in brief:
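Each well held 2,000 HEK293 cells in medium containing 10% dialyzed FBS. Following 4-5 hr attachment at 37C, 23 nL test compound or DMSO was added; plates sat overnight, and red fluorescence (540/590nm) was recorded.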

Experiment [9] can be described thus: qHTS assay for small molecules that induce genotoxicity in human embryonic kidney cells expressing luciferase-tagged ATAD5 (AID 651632). Also: nearly all actives have a fitted effect of over 15% in size. The method in brief: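 Luminescent reporter readout, HEK293T ATAD5-luc line: 16 hr drug exposure (37C, 5% CO2) followed by Amplite, 30 min RT.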
A short description of experiment [10]: qHTS assay to test for compound auto fluorescence at 535 nm (green) in HepG2 cells (AID 720675).

Values without a mark were called inactive. Inconclusive results are not listed. The source made the active and inactive calls. Unless noted, calls follow the shape of the dose curve; as a rule, active = well fitted curve in the direction sought with a large enough effect in the repeat runs; inconclusive = weak or mixed curves; inactive = no such curve, though single readings can be large; an effect the other way counts as inactive or inconclusive.
% is scaled to controls: 0 for no effect and ±100 for the full control effect.

Regarding `CCC(Br)(CC)C(=O)NC(N)=O`, the Potency entry in [1], in experiment [2], in experiment [3], in experiment [4] and in [5] was “inactive” each time. In addition, the compound was called inactive in experiment [6], in experiment [7] and in experiment [8].
In the case of `CCOC(=O)CBr`, the Potency entry in [1], in experiment [9], in [2] and in [4] was “inactive” in each case. Moreover, the call in experiment [6], in experiment [7] and in [8] was inactive.
For the compound `CCCCOC(=O)c1ccccc1C(=O)OCc1ccccc1`, the Potency result in experiment [1], in experiment [9], in experiment [2] and in experiment [4] was “inactive” throughout. The result in experiment [6], in experiment [10], in experiment [7] and in [8] was inactive.
For the compound `Cn1cc[n+](C)c1` (tested in a mixture with another compound), the Potency result in [1], in experiment [2], in experiment [3], in [4] and in [5] was “inactive” throughout. The result in experiment [6], in [10], in [7] and in [8] was inactive.
As for `Cc1ccc(N)cc1C`, the Potency result in experiment [1], in [9], in [2] and in [4] was “inactive” in each case. Also, the result in experiment [6], in experiment [10], in experiment [7] and in [8] was inactive.
On to `CCC(COC(=O)c1cc(OC)c(OC)c(OC)c1)(c1ccccc1)N(C)C` (centres undefined), for which the Potency entry in [1], in [2], in experiment [3] and in experiment [4] was “inactive” throughout. Besides, the result in experiment [6], in [10], in experiment [7] and in [8] was inactive.
In the case of `O=C1C(Cl)C(CCl)CN1c1cccc(C(F)(F)F)c1` (centres undefined), the Potency result in experiment [1], in experiment [2] and in [3] was “inactive” throughout. Moreover, the compound was called inactive in [6], in experiment [10], in [7] and in [8].
As to `CCC(C)(NC(=O)c1cc(Cl)c(C)c(Cl)c1)C(=O)CCl` (centres undefined), the Potency was 27.5 µM (active) in experiment [1], 61.5 µM (active) in experiment [2] and 17.3 µM (active) in [5]. For the same compound, in experiment [9], the Potency result was “inactive”. The call in experiment [6], in [7] and in [8] was inactive.
For `CC[C@H]1C[C@H]2[C@@H]3CCC4=CC(=O)CC[C@@H]4[C@H]3CC[C@]2(C)[C@H]1O`, the Potency result in experiment [1], in [2] and in [4] was “inactive” throughout. The result in [6], in [10], in [7] and in experiment [8] was inactive.
In the case of `O=[N+]([O-])c1ccccc1CCl`, the Potency result in experiment [1], in experiment [2], in [3], in experiment [4] and in experiment [5] was “inactive” in each case. Also, the outcome in experiment [6], in [10] and in experiment [8] was inactive.
As to `Brc1ccccc1`, the Potency entry in [1], in experiment [2], in experiment [4] and in experiment [5] was “inactive” in each case. The call in [6], in experiment [10], in experiment [7] and in [8] was inactive.
With `CCCCc1c(C)nc(NCC)nc1OS(=O)(=O)N(C)C`, the Potency result in [1], in experiment [2] and in experiment [3] was “inactive” throughout. The Potency in [5] is 21.7 µM (active). Further, the outcome in experiment [6], in experiment [10], in experiment [7] and in [8] was inactive.
As for `NCCCNCCCN`, the Potency entry in experiment [1], in [2], in [3] and in [4] was “inactive” each time. Also, the call in experiment [6], in [10] and in experiment [8] was inactive.
Take `C=CC(=O)OC`: the Potency result in experiment [1], in [2], in [3] and in [4] was “inactive” in each case. Besides, the compound was classed as inactive in [6], in experiment [7] and in experiment [8].
`CO[C@@H]1[C@H](OC(=O)NC(=O)CCl)CC[C@]2(CO2)[C@H]1[C@@]1(C)O[C@@H]1CC=C(C)C`: the Potency in experiment [1] was 18.8 µM (active). The Potency entry in [2], in experiment [4] and in [5] was “inactive” in each case. In addition, in experiment [6], the fluorescence, relative to Rose Bengal was -0.229% [at 18.6 µM]. In experiment [10], the fluorescence, % of fluorescein control was -0.0271% [at 18.6 µM]. The fluorescence, % of fluorescent control in experiment [8] was 0.143% [at 18.6 µM].
On to `COP(=S)(OC)Oc1ccc([N+](=O)[O-])cc1Cl`, for which the Potency result in experiment [1], in experiment [9] and in experiment [2] was “inactive” each time. In addition, the Potency in experiment [5] is 24.3 µM (active). The call in experiment [6], in experiment [10], in [7] and in [8] was inactive.
Take `C=CC(=O)OCC(C)C`: the Potency result in experiment [1], in experiment [2] and in [3] was “inactive” throughout. Besides, the call in experiment [6], in experiment [10], in experiment [7] and in [8] was inactive.
Take `COCC(C)N(C(=O)CCl)c1c(C)csc1C` (centres undefined): the Potency entry in experiment [1], in experiment [2], in experiment [3], in [4] and in experiment [5] was “inactive” throughout. The compound was classed as inactive in experiment [6], in experiment [10], in experiment [7] and in experiment [8].
Take `Cc1ccc(-c2c(Cl)nc(C#N)n2S(=O)(=O)N(C)C)cc1`: the Potency is 15.3 µM (active) in experiment [1] and 1.09 µM (active) in experiment [5]. In addition, in experiment [3], the Potency entry was “inactive”. Further, the compound was classed as inactive in experiment [6], in experiment [10], in experiment [7] and in experiment [8].
Turning to `CCOc1nc(F)cc2nc(S(=O)(=O)Nc3c(Cl)cccc3Cl)nn12`, the Potency result in experiment [1], in [2], in experiment [4] and in [5] was “inactive” in each case. The result in experiment [6], in [10] and in experiment [8] was inactive.
On to `O=C(O)c1ccccc1C(=O)Nc1cccc2ccccc12`, for which the Potency result in experiment [1], in experiment [2], in experiment [3] and in experiment [4] was “inactive” in each case. Also, the call in [6], in [10], in experiment [7] and in [8] was inactive.
For the compound `CN1C(=O)C(O)N=C(c2ccccc2)c2cc(Cl)ccc21` (centres undefined), the Potency entry in experiment [9], in experiment [2], in experiment [3] and in [4] was “inactive” throughout. The call in [6], in experiment [10], in experiment [7] and in [8] was inactive.
For the compound `COC(C)(C)CCC[C@H](C)C/C=C/C(C)=C/C(=O)OC(C)C`, the Potency result in experiment [9] and in [3] was “inactive” each time. The Potency was 61.1 µM (active) in [2] and 30.6 µM (active) in experiment [5]. For the same compound, the call in experiment [6], in [10], in experiment [7] and in experiment [8] was inactive.
Turning to `CCC(Cl)CCl` (centres undefined), the Potency result in experiment [9], in experiment [2], in [3] and in experiment [4] was “inactive” throughout. The call in [6] and in experiment [8] was inactive.
In the case of `CCOC(=O)COc1cc(-c2nn(C)c(OC(F)F)c2Cl)c(F)cc1Cl`, the Potency entry in experiment [9], in experiment [2], in experiment [3] and in experiment [4] was “inactive” in each case. Moreover, the outcome in [6], in [7] and in [8] was inactive.
Take `C=COC(C)=O`: the Potency entry in experiment [9], in experiment [2], in experiment [3] and in experiment [4] was “inactive” throughout. The result in experiment [6], in [10], in experiment [7] and in [8] was inactive.
Regarding `Cc1ccccc1CCl`, the Potency entry in [9], in [2], in [3] and in experiment [4] was “inactive” throughout. Moreover, the compound was classed as inactive in experiment [6], in experiment [10], in [7] and in experiment [8].
On to `O=C(Nc1ccccc1)Nc1cnns1`, for which the Potency result in experiment [9], in [2], in experiment [3] and in experiment [4] was “inactive” throughout. Moreover, the Potency in experiment [5] is 3.06 µM (active). Also, the compound was called inactive in experiment [6], in [10], in experiment [7] and in [8].
As to `N#CCC#N`, the Potency result in experiment [9], in experiment [2], in experiment [3] and in experiment [4] was “inactive” each time. Besides, the compound was classed as inactive in experiment [6], in experiment [10], in experiment [7] and in [8].
In the case of `COP(=O)(OC)O/C(=C/Cl)c1cc(Cl)c(Cl)cc1Cl`, the Potency result in experiment [9], in [2], in experiment [3] and in [4] was “inactive” each time. The call in [6], in experiment [10], in experiment [7] and in experiment [8] was inactive.
On to `CCn1cc[n+](C)c1`, for which the Potency result in [9], in [2], in experiment [3], in experiment [4] and in experiment [5] was “inactive” each time. Moreover, the outcome in experiment [6], in experiment [10], in experiment [7] and in [8] was inactive.

For the origin of these results see PubChem BioAssay (Tox21).
